Here are results for 23 molecules from PubChem BioAssay (EPA / NIEHS).

SMILES strings stand for the structures. Results filed as inconclusive are left out. Activity calls are given as the source filed them. Rule for the calls: active = hit-call score of the fitted dose curve at least 0.9, where 1 is the maximum; inconclusive = response in the unintended direction; inactive = score below 0.9.

Sequence of Glyceraldehyde-3-phosphate dehydrogenase (Homo sapiens) (P04406 whole entry, looked up): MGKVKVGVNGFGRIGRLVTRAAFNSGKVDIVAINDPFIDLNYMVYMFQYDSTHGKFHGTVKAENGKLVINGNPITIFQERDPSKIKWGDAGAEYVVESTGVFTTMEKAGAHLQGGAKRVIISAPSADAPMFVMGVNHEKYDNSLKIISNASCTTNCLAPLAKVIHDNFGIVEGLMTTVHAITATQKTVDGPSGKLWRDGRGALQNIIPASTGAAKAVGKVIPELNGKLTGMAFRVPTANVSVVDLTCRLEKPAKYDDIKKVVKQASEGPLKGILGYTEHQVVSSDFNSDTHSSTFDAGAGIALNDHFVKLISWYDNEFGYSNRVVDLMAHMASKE

Read-out in this assay: Glyceraldehyde-3-phosphate dehydrogenase (Homo sapiens) (UniProt P04406)
Description: CLD_GAPDH_24hr: CellzDirect (CLD) Gene Expression Assay for Baseline Control (Glyceraldehyde 3-phosphate dehydrogenase) at 24 hours (AID 2283692). Here is the method: CLD_24hr is a cell-based, multiplexed-readout assay that uses hepatocyte, a human liver primary cell, with measurements taken at 24 hours after chemical dosing in a 96-well plate.CLD_GAPDH_24hr is one of 16 assay component(s) measured or calculated from the CLD_24hr assay. It is designed to make measurements of mRNA induction, a form of inducible reporter, as detected with chemiluminescence signals by Quantitative Nuclease Protection Assay (qNPA) technology.Data from the assay component CLD_GAPDH_24hr was analyzed at the endpoint, CLD_GAPDH_24hr, in the positive analysis fitting direction relative to DMSO as the negative control and baseline of activity. Using a type of inducible reporter, gain-of-signal activity can be used to understand changes in the reporter gene as they relate to the gene GAPDH. Furthermore, this assay endpoint can be referred to as a secondary readout, because this assay has produced multiple assay endpoints where this one serves a background control function. To generalize the intended target to other relatable targets, this assay endpoint is annotated to the background measurement intended target family, where subfamily is baseline control.
Human hepatocyte cultures were treated daily for two consecutive days with fresh dosing solutions containing appropriate concentrations of the 320 ToxCast chemicals (chemical identities were blinded to CellzDirect and other ToxCast collaborators), vehicle control (0.2% DMSO), and positive control inducers as summarized in Table 1. Due to the large number of treatment groups and chemicals examined, the ToxCast chemicals were divided into two groups (spanning two independent cultures of hepatocytes from separate donor preparations (Hu778: ToxCast plates 1 and 2; Hu776: ToxCast plates 3 and 4). Each preparation of human hepatocyte cultures was treated with respective vehicle control, medium only control, set of six positive controls/reference chemicals for the five hepatic receptor pathways, and a subset of eight of the ToxCast chemicals (indoxacarb, pyrithiobac-sodium, norflurazon, cyhalofop-butyl, methomyl, thiram, acetochlor, and propiconazole). These replicate data, coupled with internal replicates designed within the blinded ToxCast chemical library, provided additional data to evaluate interindividual differences between hepatocyte preparations and their potential impact on chemical profiles.Cell morphology and integrity were evaluated using phase-contrast microscopy as an indicator of hepatocyte cell health (Tyson & Green, 1987). Cultures for each treatment group (i.e., media, vehicle [0.2% DMSO], positive control inducers [multiple concentrations], and the ToxCast chemicals [multiple concentrations]) were observed and cell morphology was assessed relative to vehicle control cultures at each harvest time point (0, 6, 24, or 48 h). […] Images were evaluated at the conclusion of the study to assess changes in cell integrity and account for the effects of chemical exposure on uncharacteristic changes in concentration-dependent gene expression profiles. The results from these determinations of apparent cytotoxicity were annotated (yes/no) alongside the corresponding qNPA data for reference.At the conclusion of each treatment period, hepatocyte cultures (96-well) were washed with 1 volume of HBSS, lysed by addition of 25 ul ArrayPlate lysis buffer (HTG, Tucson, AZ), and 70 ul/well of Denaturation Oil, denatured by incubation at 95C for 10 min, and frozen at approximately -70C until analysis by nuclease protection assay (qNPA) (Roberts et al., 2007). For qNPA analysis, cell lysates were thawed at 50C for approximately 30 min, qNPA probes were added, and samples were incubated at 95C for 10 min to begin the detection process by denaturing the target RNA, dissociating the duplexes and secondary structure hybridization. At the conclusion of the hybridization period, S1 nuclease reagent was added to each sample to digest all nonprotected nucleotides at 50C for 60-90 min. […]
`CCON=C(CC)C1=C(O)CC(c2c(C)cc(C)cc2C)CC1=O` (stereo not drawn): the call was inactive. To `Oc1ccccc1-c1ccccc1` belongs “inactive”. To `CCCCNC(=O)OCC#CI` belongs “inactive”; to `CCCCNC(=O)n1c(NC(=O)OC)nc2ccccc21`, “inactive”; to `C=CC1(C)OC(=O)N(c2cc(Cl)cc(Cl)c2)C1=O` (stereo not drawn), “inactive”. Consider `C=CCC1=C(C)C(OC(=O)C2C(C=C(C)C)C2(C)C)CC1=O` (stereo not drawn), for which the call was inactive. On to `Cc1ccc(-c2c(Cl)nc(C#N)n2S(=O)(=O)N(C)C)cc1`, for which the outcome was inactive. On to `N#Cc1cc(Br)c(O)c(Br)c1`, for which the molecule was classed as inactive.

Regarding `CCCCOC(=O)c1ccccc1C(=O)OCCCC`, the result was inactive. Regarding `COC(=O)c1ccccc1C(=O)OC`, the molecule was called inactive. As for `CCCCC(CC)COC(=O)c1ccccc1C(=O)OCC(CC)CCCC` (stereo not drawn), the call was inactive. `COC(=O)C=C(C)OP(=O)(OC)OC`: the call was inactive.

`CN(C)C(=S)SSC(=S)N(C)C`: the molecule was classed as inactive.

For `COC(=O)C(C)Oc1ccc(Oc2ccc(Cl)cc2Cl)cc1` (stereo not drawn), the call was inactive. Turning to `CC(Oc1ccc(Cl)cc1Cl)C(=O)O` (stereo not drawn), the molecule was called inactive. In the case of `COc1nc(C)nc(NC(=O)NS(=O)(=O)c2ccccc2Cl)n1` it was “inactive”. To `COc1nc(C)nc(NC(=O)NS(=O)(=O)c2ccccc2CCC(F)(F)F)n1` belongs “inactive”; to `CNC(=S)S`, “inactive”; to `N#CC(CCc1ccc(Cl)cc1)(Cn1cncn1)c1ccccc1` (stereo not drawn), “inactive”. In the case of `O=C(O)COc1nc(Cl)c(Cl)cc1Cl` it was “inactive”; in that of `COP(=S)(OC)Oc1nc(Cl)c(Cl)cc1Cl`, “inactive”; in that of `COP(N)(=O)SC` (stereo not drawn), “inactive”. Turning to `CC(C)C1(C)N=C(c2nc3ccccc3cc2C(=O)O)NC1=O` (stereo not drawn), the outcome was inactive.
